# Reference: PubChem BioAssay (NCI)
# Compounds without any hit were thinned out: in the full panel of roughly 79,000, 15% have a hit. A number with no mark means an inactive call. Calls of active or inactive are those of the source. Rule as the data show it: active = growth inhibition above about 70%; inactive = the rest.
# Key:
# [1] = NCI Yeast Anticancer Drug Screen. Data for the rad52 strain (AID 147);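 also: 0% = growth of vehicle-treated control cultures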; conditions: S. cerevisiae rad52 mutant growth inhibition, hits give high values
# In short: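 Genetically altered yeast (DNA damage repair defect) treated with compound; inhibition calculated relative to vehicle.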
# [2] = NCI Yeast Anticancer Drug Screen. Data for the wt1 strain (AID 149);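 also: 0% = growth of vehicle-treated wt1 cultures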; conditions: S. cerevisiae wt1 strain (SPY 50644) growth inhibition, hits give high values
# In short: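 Measured: growth of wt1 yeast under compound versus vehicle treatment, reported as inhibition.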
# [3] = NCI Yeast Anticancer Drug Screen. Data for the rad50EPP+ strain (AID 151);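 also: 0% = growth of vehicle-treated control cultures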; conditions: S. cerevisiae rad50 mutant strain, hits give high values
# In short: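 Strain rad50EPP+; compound exposure; % growth inhibition vs vehicle.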
# [4] = NCI Yeast Anticancer Drug Screen. Data for the rad50 strain (AID 155);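 also: 0% = growth of vehicle-only cultures of the same strain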; conditions: S. cerevisiae rad50 strain growth inhibition, hits give high values
# In short: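 Growth of the mutant yeast was measured after compound exposure and referenced to vehicle-treated cultures.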
# [5] = NCI Yeast Anticancer Drug Screen. Data for the mec2-1 strain (AID 157); conditions: S. cerevisiae mec2-1 strain, hits give high values
# In short: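 Cells of the genetically defined mec2-1 yeast strain are incubated with test compound. Inhibition of growth is calculated against vehicle-treated controls.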
# [6] = NCI Yeast Anticancer Drug Screen. Data for the rad14 strain (AID 159);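 also: 0% = growth of vehicle-treated control cultures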; conditions: S. cerevisiae rad14 strain growth inhibition, hits give high values
# In short: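 Here, inhibition of yeast growth was measured after compound exposure, using a strain with a genetic defect in DNA damage repair and vehicle-treated cultures as the reference.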
# [7] = NCI Yeast Anticancer Drug Screen. Data for the sgs1 mgt1 strain (AID 161);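 also: 0% = growth of cultures given vehicle only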; conditions: S. cerevisiae sgs1 mgt1 strain, hits give high values
# In short: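 Genetically altered yeast, compound exposure, growth inhibition relative to vehicle.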
# [8] = NCI Yeast Anticancer Drug Screen. Data for the cln2 rad14 strain (AID 165);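 also: 0% = growth equal to vehicle treated cultures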; conditions: S. cerevisiae cln2 rad14 strain, hits give high values
# In short: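 The screen exposed genetically defined yeast (cln2 rad14) to test compounds and scored growth inhibition relative to vehicle-treated controls.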
# [9] = NCI Yeast Anticancer Drug Screen. Data for the bub3 strain (AID 167); conditions: S. cerevisiae bub3 mutant strain, hits give high values
# In short: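 Whole-cell yeast assay. The mutant strain was incubated with compounds, and growth inhibition was determined by comparison with vehicle-treated cells.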
# [10] = NCI Yeast Anticancer Drug Screen. Data for the wt2 strain (AID 169);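 also: 0% = growth of vehicle-treated yeast cultures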; conditions: S. cerevisiae wt2 strain growth inhibition, hits give high values
# In short: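 Steps: yeast strain treated with compound; growth recorded; inhibition calculated relative to cultures given vehicle alone.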
# [11] = NCI Yeast Anticancer Drug Screen. Data for the mlh1 strain (AID 171);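 also: 0% = growth of vehicle-treated control cultures of the same strain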; conditions: S. cerevisiae mlh1 strain growth inhibition, hits give high values
# In short: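 Yeast screen: mutant strain plus compound, growth scored against vehicle control wells.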
# [12] = NCI Yeast Anticancer Drug Screen. Data for the sgs1 strain (AID 173);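 also: 0% = growth of vehicle-only control cultures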; conditions: S. cerevisiae sgs1 mutant, hits give high values
# In short: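 Inhibition of yeast growth served as the measure. The mutant strain was treated with each compound, and growth was normalised to cultures receiving vehicle alone.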
# [13] = NCI Yeast Anticancer Drug Screen. Data for the mlh1 rad18 strain (AID 175); conditions: S. cerevisiae mlh1 rad18 strain growth inhibition, hits give high values
# In short: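 Compound-treated yeast growth, normalised to vehicle controls. Strain bears defined DNA repair mutations.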
# [14] = NCI Yeast Anticancer Drug Screen. Data for the CLN2oe strain (AID 163);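 also: 0% = growth of vehicle-only control cultures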; conditions: S. cerevisiae CLN2oe strain, hits give high values
# In short: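 Strain altered in cell-cycle control, incubated with compound; growth compared to solvent-treated controls.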
# [15] = NCI Yeast Anticancer Drug Screen. Data for the rad18 strain (AID 177); conditions: S. cerevisiae rad18 mutant growth inhibition, hits give high values
# In short: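 Inhibition values reflect reduced yeast growth compared with vehicle-treated controls, using a strain engineered with a DNA damage repair defect.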
# [16] = at 5.0 µM (retest, dose inferred, filed as 0.5)
# [17] = at 50.0 µM (retest, dose inferred, filed as 5.0)
compound,measurement,setting,value
OB(O)c1ccccc1C#Cc1ccccc1B(O)O,growth inhibition,[1]; at 1.2 µM,2%
same,growth inhibition,[1]; at 3.7 µM,7%
same,growth inhibition,[1]; at 11.0 µM,24%
same,growth inhibition,[1]; at 33.0 µM,59%
same,growth inhibition,[1]; at 100.0 µM,95% (active)
same,growth inhibition,[2]; at 1.2 µM,-2%
same,growth inhibition,[2]; at 3.7 µM,0%
same,growth inhibition,[2]; at 11.0 µM,6%
same,growth inhibition,[2]; at 33.0 µM,18%
same,growth inhibition,[2]; at 100.0 µM,59%
same,growth inhibition,[3]; at 1.2 µM,0%
same,growth inhibition,[3]; at 3.7 µM,6%
same,growth inhibition,[3]; at 11.0 µM,36%
same,growth inhibition,[3]; at 33.0 µM,69%
same,growth inhibition,[3]; at 100.0 µM,85% (active)
same,growth inhibition,[4]; at 1.2 µM,7%
same,growth inhibition,[4]; at 3.7 µM,17%
same,growth inhibition,[4]; [16],12%
same,growth inhibition,[4]; at 11.0 µM,47%
same,growth inhibition,[4]; at 33.0 µM,84% (active)
same,growth inhibition,[4]; [17],79% (active)
same,growth inhibition,[4]; at 50.0 µM,61.5%
same,growth inhibition,[4]; at 100.0 µM,96% (active)
same,growth inhibition,[5]; at 1.2 µM,-6%
same,growth inhibition,[5]; at 3.7 µM,1%
same,growth inhibition,[5]; [16],5%
same,growth inhibition,[5]; at 11.0 µM,13%
same,growth inhibition,[5]; at 33.0 µM,43%
same,growth inhibition,[5]; [17],50%
same,growth inhibition,[5]; at 50.0 µM,50%
same,growth inhibition,[5]; at 100.0 µM,87% (active)
same,growth inhibition,[6]; at 1.2 µM,-1%
same,growth inhibition,[6]; at 3.7 µM,3%
same,growth inhibition,[6]; at 11.0 µM,14%
same,growth inhibition,[6]; at 33.0 µM,41%
same,growth inhibition,[6]; at 100.0 µM,97% (active)
same,growth inhibition,[7]; [16],4%
same,growth inhibition,[7]; [17],44%
same,growth inhibition,[7]; at 50.0 µM,64.2%
same,growth inhibition,[8]; [16],9%
same,growth inhibition,[8]; [17],39%
same,growth inhibition,[8]; at 50.0 µM,70.3% (active)
same,growth inhibition,[9]; at 1.2 µM,-7%
same,growth inhibition,[9]; at 3.7 µM,-8%
same,growth inhibition,[9]; [16],-1%
same,growth inhibition,[9]; at 11.0 µM,-8%
same,growth inhibition,[9]; at 33.0 µM,8%
same,growth inhibition,[9]; [17],20%
same,growth inhibition,[9]; at 50.0 µM,58%
same,growth inhibition,[9]; at 100.0 µM,79% (active)
same,growth inhibition,[10]; at 1.2 µM,-1%
same,growth inhibition,[10]; at 3.7 µM,-3%
same,growth inhibition,[10]; at 11.0 µM,3%
same,growth inhibition,[10]; at 33.0 µM,18%
same,growth inhibition,[10]; at 100.0 µM,93% (active)
same,growth inhibition,[11]; at 1.2 µM,1%
same,growth inhibition,[11]; at 3.7 µM,1%
same,growth inhibition,[11]; at 11.0 µM,12%
same,growth inhibition,[11]; at 33.0 µM,27%
same,growth inhibition,[11]; at 100.0 µM,94% (active)
same,growth inhibition,[12]; at 1.2 µM,-1%
same,growth inhibition,[12]; at 3.7 µM,4%
same,growth inhibition,[12]; at 11.0 µM,17%
same,growth inhibition,[12]; at 33.0 µM,35%
same,growth inhibition,[12]; at 100.0 µM,91% (active)
same,growth inhibition,[13]; [16],20%
same,growth inhibition,[13]; [17],79% (active)
same,growth inhibition,[13]; at 50.0 µM,68.2%
CC(C)(C)[OH+][O-].[O-]c1ccc(Cl)cc1C=Nc1ccc(Cl)cc1[O-].[O]=[V],growth inhibition,[1]; at 1.2 µM,0%
same,growth inhibition,[1]; at 3.7 µM,4%
same,growth inhibition,[1]; at 11.0 µM,11%
same,growth inhibition,[1]; at 33.0 µM,30%
same,growth inhibition,[1]; at 100.0 µM,59%
same,growth inhibition,[2]; at 1.2 µM,12%
same,growth inhibition,[2]; at 3.7 µM,11%
same,growth inhibition,[2]; at 11.0 µM,15%
same,growth inhibition,[2]; at 33.0 µM,19%
same,growth inhibition,[2]; at 100.0 µM,29%
same,growth inhibition,[3]; at 1.2 µM,0%
same,growth inhibition,[3]; at 3.7 µM,10%
same,growth inhibition,[3]; at 11.0 µM,26%
same,growth inhibition,[3]; at 33.0 µM,43%
same,growth inhibition,[3]; at 100.0 µM,60%
same,growth inhibition,[4]; at 1.2 µM,-3%
same,growth inhibition,[4]; at 3.7 µM,34%
same,growth inhibition,[4]; [16],19%
same,growth inhibition,[4]; at 11.0 µM,44%
same,growth inhibition,[4]; at 33.0 µM,46%
same,growth inhibition,[4]; [17],17%
same,growth inhibition,[4]; at 50.0 µM,93.8% (active)
same,growth inhibition,[4]; at 100.0 µM,83% (active)
same,growth inhibition,[5]; at 1.2 µM,10%
same,growth inhibition,[5]; at 3.7 µM,17%
same,growth inhibition,[5]; [16],24%
same,growth inhibition,[5]; at 11.0 µM,13%
same,growth inhibition,[5]; at 33.0 µM,31%
same,growth inhibition,[5]; [17],9%
same,growth inhibition,[5]; at 50.0 µM,94.5% (active)
same,growth inhibition,[5]; at 100.0 µM,56%
same,growth inhibition,[6]; at 1.2 µM,4%
same,growth inhibition,[6]; at 3.7 µM,9%
same,growth inhibition,[6]; at 11.0 µM,12%
same,growth inhibition,[6]; at 33.0 µM,26%
same,growth inhibition,[6]; at 100.0 µM,54%
same,growth inhibition,[7]; [16],20%
same,growth inhibition,[7]; [17],40%
same,growth inhibition,[7]; at 50.0 µM,91.5% (active)
same,growth inhibition,[14]; at 1.2 µM,-3%
same,growth inhibition,[14]; at 3.7 µM,-3%
same,growth inhibition,[14]; at 11.0 µM,0%
same,growth inhibition,[14]; at 33.0 µM,11%
same,growth inhibition,[14]; at 100.0 µM,26%
same,growth inhibition,[9]; at 1.2 µM,19%
same,growth inhibition,[9]; at 3.7 µM,30%
same,growth inhibition,[9]; [16],41%
same,growth inhibition,[9]; at 11.0 µM,45%
same,growth inhibition,[9]; at 33.0 µM,58%
same,growth inhibition,[9]; [17],16%
same,growth inhibition,[9]; at 50.0 µM,92.7% (active)
same,growth inhibition,[9]; at 100.0 µM,76% (active)
same,growth inhibition,[10]; at 1.2 µM,14%
same,growth inhibition,[10]; at 3.7 µM,24%
same,growth inhibition,[10]; at 11.0 µM,13%
same,growth inhibition,[10]; at 33.0 µM,20%
same,growth inhibition,[10]; at 100.0 µM,30%
same,growth inhibition,[12]; at 1.2 µM,12%
same,growth inhibition,[12]; at 3.7 µM,16%
same,growth inhibition,[12]; at 11.0 µM,23%
same,growth inhibition,[12]; at 33.0 µM,33%
same,growth inhibition,[12]; at 100.0 µM,53%
same,growth inhibition,[13]; [16],24%
same,growth inhibition,[13]; [17],12%
same,growth inhibition,[13]; at 50.0 µM,95.2% (active)
same,growth inhibition,[15]; at 1.2 µM,4%
same,growth inhibition,[15]; at 3.7 µM,19%
same,growth inhibition,[15]; at 11.0 µM,24%
same,growth inhibition,[15]; at 33.0 µM,47%
same,growth inhibition,[15]; at 100.0 µM,78% (active)
